The nature of experiment [1]: qHTS assay for small molecules that induce genotoxicity in human embryonic kidney cells expressing luciferase-tagged ATAD5 (AID 651632). Note: nearly all actives have a fitted effect of over 15% in size. The essentials:
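A rise in luciferase signal from ATAD5-tagged HEK293T cells marks genetic stress. Cells were exposed to compounds for 16 hr at 37C, 5% CO2, then luciferase was quantified after a 30 min room-temperature incubation with Amplite.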
(In qHTS, concentration-response curves come from the screen itself.)

A short description of experiment [2]: qHTS assay for small molecule agonists of the p53 signaling pathway - cell viability (AID 651633; calls by dose curve; note: nearly all actives have a fitted effect of over 30% in size; note: potency is the fitted concentration of half-maximal effect). The gist of the method: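 p53RE-bla cells, seeded at 4,000 per well and rested 5 h at 37 C/5% CO2, received compounds in DMSO for 16 h at 37 C. CellTiter-Glo was then added, and luminescence was read after 30 min at room temperature to gauge cytotoxicity.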
Experiment [3] can be described thus: qHTS assay for small molecules that induce genotoxicity in human embryonic kidney cells expressing luciferase-tagged ATAD5 - cell viability (AID 651634; calls by dose curve; note: nearly all actives have a fitted effect of over 25% in size; note: potency is the fitted concentration of half-maximal effect). The essentials: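 Cytotoxicity counter-readout: after 15.5 hr compound treatment at 37C, live-cell protease activity in ATAD5-luciferase HEK293T cells measured by CellTiter-Fluor fluorescence, 30 min development at 37C.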

The nature of experiment [4]: qHTS assay for small molecule disruptors of the mitochondrial membrane potential - cell viability (AID 720634; calls by dose curve;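 note: human HepG2 liver cancer cells; series mostly up to about 83 µM; nearly all actives have a fitted effect of over 20% in size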). The gist of the method:
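Cytotoxicity was quantified from ATP content by CellTiter-Glo luminescence in the same wells as the MMP dye read-out. HepG2 (2,000 cells/well) were plated overnight and exposed to compounds for 1 hr at 37 C.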

Experiment [5] in a line: qHTS assay to test for compound auto fluorescence at 590 nm (red) in HepG2 cells (AID 720674). The gist of the method: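 Compound auto-fluorescence is scored relative to Rose Bengal sodium, measured at 540/590 nm in live HepG2 cultures after 1 hr compound contact (37 C, 5% CO2).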
The nature of experiment [6]: qHTS assay to test for compound auto fluorescence at 535 nm (green) in HepG2 cells (AID 720675).
Experiment [7] can be described thus: qHTS assay to test for compound auto fluorescence at 460 nm (blue) in HEK293 cells (AID 720678). The essentials: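 Blue read-out at excitation 405 nm and emission 460 nm follows overnight compound exposure of HEK293 cells at 37C in 5% CO2. Activity is given as auto fluorescence equivalency to triamterene.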
Experiment [8] can be described thus: qHTS assay to test for compound auto fluorescence at 590 nm (red) in HEK293 cells (AID 720679). The gist of the method: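 Red channel, Ex/Em 540/590nm; signal expressed as equivalency to Rose Bengal sodium. HEK293, 2,000 cells/well, 10% dialyzed FBS; 23 nL compound pinned after 4-5 hr attachment; overnight 37C/5% CO2 before reading.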
Experiment [9] in a line: qHTS assay for small molecule disruptors of the mitochondrial membrane potential (AID 720635). Note: potency is the fitted concentration of half-maximal effect. The essentials: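 HepG2 cells (2,000/well) attached overnight at 37C, then took compound for 1 hr at 37C, 5% CO2. Mito-MPS dye was added for 30 min; fluorescence was read at 490/535 nm (monomers) and 540/590 nm (aggregates).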

Records with an inconclusive call do not appear. The source made the active and inactive calls. Unless noted, calls come from the whole dose curve; as a rule, active = well fitted curve in the direction sought with a large enough effect in the repeat runs; inconclusive = weak or mixed curves; inactive = no such curve, though single readings can be large; an effect the other way counts as inactive or inconclusive.

Take `C[C@@H]1C[C@H]2C3C[C@H](F)C4=CC(=O)C=CC4(C)[C@@]3(F)[C@@H](O)CC2(C)[C@@]1(O)C(=O)COC(=O)C(C)(C)C` (stereo partly specified): the Potency entry in experiment [1], in experiment [2], in experiment [3], in experiment [4], in experiment [5] and in experiment [6] was “inactive” in each case. The Potency entry in [7] and in experiment [8] was “inactive” each time.
For the compound `CCN(CC)CCCC(C)Nc1cc(/C=C/c2ccccc2Cl)nc2cc(Cl)ccc12` (stereo unspecified), the Potency result in [1], in experiment [2], in experiment [3], in experiment [4], in [5] and in experiment [6] was “inactive” throughout. Also, the Potency result in experiment [7] and in [8] was “inactive” each time.
Turning to `OC1OC[C@@H](O)[C@H](O)[C@@H]1O` (stereo partly specified), the Potency result in [1], in experiment [2], in experiment [3], in experiment [4], in experiment [5] and in [6] was “inactive” each time. Besides, the Potency result in experiment [7] and in experiment [8] was “inactive” throughout.
On to `O=c1oc2cc(O)ccc2s1`, for which the Potency result in [1], in experiment [2], in experiment [3], in [4], in experiment [5] and in experiment [6] was “inactive” in each case. Also, the Potency entry in [7] and in experiment [8] was “inactive” in each case.
`COc1ccc2c(c1)N(C[C@H](C)CN(C)C)c1ccccc1S2`: the Potency entry in experiment [1], in experiment [2], in experiment [3], in experiment [4], in experiment [5] and in [6] was “inactive” in each case. Also, the Potency entry in [7] and in experiment [8] was “inactive” in each case.
For `C[C@]12CCC(=O)C[C@@H]1CC[C@@H]1[C@@H]2CC[C@]2(C)C=CC[C@@H]12`, the Potency result in experiment [1], in experiment [2], in experiment [3], in experiment [4], in experiment [5] and in experiment [6] was “inactive” throughout. For the same compound, the Potency entry in experiment [7] and in experiment [8] was “inactive” each time.
Take `CC[C@@H](C(=O)O)[C@@H]1O[C@@H]([C@@H](C)[C@H](O)[C@H](C)C(=O)[C@H](CC)[C@H]2O[C@]3(C=C[C@@H](O)[C@]4(CC[C@@](C)([C@H]5CC[C@](O)(CC)[C@H](C)O5)O4)O3)[C@H](C)C[C@@H]2C)[C@@H](C)C[C@@H]1C`: the Potency result in [1], in [2], in experiment [4], in experiment [5], in experiment [6] and in experiment [7] was “inactive” throughout. For the same compound, the Potency result in [8] was “inactive”. Further, the Potency in [3] was 1.88 µM (active).
For `COc1cc(Br)c(C[N+]2(CCOCCC3CCC4CC3C4(C)C)CCOCC2)cc1OC` (stereo unspecified), the Potency entry in [1], in [2], in [3], in experiment [4], in experiment [5] and in experiment [6] was “inactive” throughout. The Potency entry in experiment [7] and in [8] was “inactive” each time.
For the compound `C=CC1=C(C)C2=CC3=NC(=C(CC(=O)[O-])C4=NC(=C(C)C4=C([O-])[O-])C=c4[n-]c(c(C)c4CC)=CC1=N2)C(CCC(=O)[O-])C3C.[Cu+2].[Na+].[Na+].[Na+]` (stereo unspecified), the Potency result in experiment [1], in [2], in experiment [4], in [5], in experiment [6] and in experiment [7] was “inactive” in each case. Besides, in experiment [8], the Potency result was “inactive”. Besides, the Potency in experiment [3] is 23.7 µM (active).
Turning to `CN1[C@@H]2CC[C@H]1CC(OC(c1ccccc1)c1ccccc1)C2` (stereo partly specified), the Potency result in experiment [1], in experiment [2], in [3], in experiment [4], in experiment [5] and in [6] was “inactive” throughout. The Potency entry in experiment [7] and in [8] was “inactive” throughout.
`CC(C)(C)C1(O)CCN2CC3c4ccccc4CCc4cccc(c43)C2C1` (stereo unspecified): the Potency result in experiment [1], in experiment [3], in experiment [4], in experiment [5], in experiment [6] and in experiment [7] was “inactive” each time. Further, the Potency result in experiment [8] was “inactive”. Also, the Potency in experiment [2] is 13.3 µM (active).
With `O=C(O)COc1ccc(CCNS(=O)(=O)c2ccccc2)s1`, the Potency result in experiment [1], in [2], in [3], in [9], in experiment [5] and in experiment [6] was “inactive” throughout. Also, the Potency entry in [7] and in experiment [8] was “inactive” in each case.
With `S=C1SCN(Cc2ccccc2)CN1Cc1ccccc1`, the Potency result in experiment [1], in [2], in [3], in experiment [4], in [5] and in [6] was “inactive” in each case. The Potency result in [7] and in [8] was “inactive” throughout.
With `COc1ccc(C2(C#N)CCC(C(=O)O)CC2)cc1OC1CCCC1` (stereo unspecified), the Potency result in experiment [1], in experiment [2], in experiment [3], in [4], in [6] and in [7] was “inactive” each time. Besides, the Potency entry in experiment [8] was “inactive”.
`O=C(NOC[C@H](O)CO)c1ccc(F)c(F)c1Nc1ccc(I)cc1F`: the Potency entry in [1], in experiment [2], in [3], in experiment [4], in experiment [5] and in experiment [6] was “inactive” throughout. Moreover, the Potency result in experiment [7] and in [8] was “inactive” each time.
Regarding `CCCc1nc(C(C)(C)O)c(C(=O)OCc2oc(=O)oc2C)n1Cc1ccc(-c2ccccc2-c2nn[nH]n2)cc1`, the Potency result in [1], in [2], in experiment [3], in [9], in experiment [5] and in experiment [6] was “inactive” in each case. For the same compound, the Potency result in [7] and in experiment [8] was “inactive” throughout.
Turning to `CN1c2c(nc(N)[nH]c2=O)NCC1CNc1ccc(C(=O)NC(CCC(=O)O)C(=O)O)cc1` (stereo unspecified), the Potency entry in experiment [1], in experiment [2], in experiment [3], in [4], in experiment [5] and in experiment [6] was “inactive” in each case. Also, the Potency result in experiment [7] and in experiment [8] was “inactive” in each case.
`CCCCCc1ccc(C)cc1O`: the Potency entry in experiment [1], in experiment [2], in [3], in experiment [5], in experiment [6] and in [7] was “inactive” in each case. In experiment [8], the Potency entry was “inactive”. For the same compound, the Potency in experiment [9] is 10.6 µM (active).
As for `CO[C@H]1C[C@H](O[C@H]2[C@H](C)O[C@@H](O[C@@H]3/C(C)=C/C[C@@H]4C[C@@H](C[C@]5(C=C[C@H](C)[C@@H](C6CCCCC6)O5)O4)OC(=O)[C@@H]4C=C(C)[C@@H](O)[C@H]5OC/C(=C\C=C\[C@@H]3C)[C@]54O)C[C@@H]2OC)O[C@@H](C)[C@@H]1O`, the Potency entry in experiment [1], in experiment [5], in [6], in [7] and in experiment [8] was “inactive” each time. The Potency in experiment [2] is 6.68 µM (active); in experiment [3], 13.3 µM (active); in experiment [9], 11.9 µM (active).

(Values after PubChem BioAssay (Tox21).)
